# CYP2C19 act – activators of human cytochrome P450 2C19; P33261; activation factor at 5 µM; 96,000 tested, under 10 active; recombinant CYP2C19, luciferin-H EGE luminescence; hits give high values; 0 = fully inhibited enzyme, 1 = untreated enzyme; AID 1025;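 active = activation factor of at least 2 at 5 µM in the primary screen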;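 note: 0 = wells with 2.5 mM tranylcypromine and 1 = vehicle-only wells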
# Target sequence (P33261 whole entry, looked up): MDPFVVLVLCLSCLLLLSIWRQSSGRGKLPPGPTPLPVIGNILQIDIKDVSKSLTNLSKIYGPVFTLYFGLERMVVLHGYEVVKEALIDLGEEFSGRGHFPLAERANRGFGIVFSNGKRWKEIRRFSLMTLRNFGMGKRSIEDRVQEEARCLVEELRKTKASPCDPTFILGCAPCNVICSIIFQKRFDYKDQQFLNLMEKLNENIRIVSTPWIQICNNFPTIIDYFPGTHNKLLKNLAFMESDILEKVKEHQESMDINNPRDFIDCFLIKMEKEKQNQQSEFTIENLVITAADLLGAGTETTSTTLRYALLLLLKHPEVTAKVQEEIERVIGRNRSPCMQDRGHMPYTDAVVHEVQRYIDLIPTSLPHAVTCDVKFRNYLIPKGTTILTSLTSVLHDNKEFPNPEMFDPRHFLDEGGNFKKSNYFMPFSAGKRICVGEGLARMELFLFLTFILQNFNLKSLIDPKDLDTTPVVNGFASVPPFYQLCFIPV
# Cav3 T inh – human Cav3.2 channel inhibition, primary screen. O95180. Cav3.2-expressing cells, Fluo-4 calcium fluorescence FDSS; hits give low values. B-score at 10 µM. 100,000 compounds, 4% hits. AID 449739;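 active = single-dose well whose peak fluorescence ratio is a statistical outlier from its plate by either plate-standardised score or position-corrected B-score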
# CYP2C9 inh – inhibitors of human CYP2C9. 96,000 compounds, 20% hits. inhibition, % at 5 µM. P11712. CYP2C9 Supersomes, luciferin-H conversion, luminescence;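 active = blocking of liver enzyme CYP2C9 beyond about 50% at 5 µM, limit read from the data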
# CYP2C9 act – increases human cytochrome P450 2C9 activity; P11712; 96,000 compounds, 1.4% hits; recombinant CYP2C9, luciferin-H conversion, luminescence; hits give high values; factor 1 = untreated enzyme, 0 = blocked; activation factor at 5 µM;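 active = activation factor of 2 or more for CYP2C9 at a 5 µM dose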;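 note: 0 = sulfaphenazole-blocked wells and 1 = vehicle-only wells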
# CYP2C19 inh – human CYP2C19 inhibition; P33261; inhibition, % at 5 µM; AID 778; 96,000 compounds, 21% hits; CYP2C19 Supersomes, luciferin-H EGE luminescence, 30 min;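 active = CYP2C19 inhibition above a set limit at 5 µM in the primary screen, cut at about 50% in these data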;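 note: plate controls were negative control wells for no effect and 2.5 mM tranylcypromine positive control for full effect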
# An asterisk follows results filed as active; x = no result given. This is a sample that favours compounds with a hit; in the whole collection about 27% have one here.
SMILES,CYP2C19 act,Cav3 T inh,CYP2C9 inh,CYP2C9 act,CYP2C19 inh
CC(=O)C1=C(C)NC(SCC(=O)c2cc(Cl)ccc2Cl)=C(C#N)C1c1ccco1 (centres undefined),0,-3.7*,100*,0,100*
CCC(=O)c1c[nH]c(C(=O)NCCCn2ccnc2)c1,0.2,x,83*,0.2,76*
Cc1ccccc1-n1c(SCc2c(C)noc2C)nnc1-c1cccnc1,0.9,-0.9,42,0.6,11
O=C(COC(=O)c1ccc(S(=O)(=O)N2CCOCC2)cc1)NC1CCCC1,1,1.6,26,0.7,-5
CCC1CCCCN1Cc1cc(OC)c(O)c([N+](=O)[O-])c1 (centres undefined),1.1,0.061,-7,1.1,-10
O=C(Nc1cccc2ccccc12)c1ccc(Cn2cc(Cl)cn2)cc1,0.9,-3.9*,-156,2.6*,15
CSCCC(NC(=O)c1ccccc1)C(=O)OCC(=O)Nc1ccc(C)c(Cl)c1 (centres undefined),0.6,-3,82*,0.2,40
O=C(CN1CCCC1)NCC12CC3CC(CC(C3)C1)C2,0.7,0.18,-11,1.1,25
CCSC1=C(C#N)C2(CCCCC2)C(C#N)=C(N)N1,0.4,x,84*,0.2,59*
Cc1cccc(-n2nnc(C(=O)Nc3ccc(F)cc3)c2N)c1,1.1,0.054,-166,2.7*,-6
C/C(=C\C(=O)c1ccccc1)NNc1nc2ccccc2s1,0.4,-3,42,0.6,61*
c1ccc(-c2cc(-c3nc(-c4cccnc4)no3)c3ccccc3n2)cc1,0.9,x,10,0.9,9
CC(C)C(=O)Nc1cccc(C(=O)NCCc2ccc(S(N)(=O)=O)cc2)c1,0.9,0.83,75*,0.3,6
CCN1C(=O)/C(=C2\C=Cc3ccccc3N2CC)SC1=S,0.5,0.36,13,0.9,55*
O=C(CCCc1ccccc1)NCCN1CCOCC1,0.6,0.32,0,1,40
CCCn1c(N)c(N2CCCCC2)c(=O)n(CC(=O)Nc2ccc(OC(F)(F)F)cc2)c1=O,1.2,0.17,3,1,-16
Cc1cc(-c2ccccc2)n2ncc(C#N)c2n1,0.9,-0.38,-10,1.1,7
Cc1ccc(S(=O)(=O)N2CCCCC2)cc1C(=O)Nc1ccc2cn[nH]c2c1,0.7,-1.6,64*,0.4,31
CCCN1C(=O)/C(=C/c2ccc(N3CCCC3)c(C)c2)NC1=S,0.5,-7.1*,53*,0.5,53*
CC1=CCC(COC(=O)Nc2ccccc2)CC1 (centres undefined),0.5,-2.2,8,0.9,46
CC(C)COc1ccc(CSCCNC(=S)Nc2ccccc2)cc1,0.6,-4.1*,58*,0.4,36
O=C(NCc1ccco1)C1CCN(C(=O)c2cc3sccc3n2Cc2ccc(Cl)cc2)CC1,0.4,-2.6,77*,0.2,65*
Cc1ccc(NC(=O)CCC(=O)OCCCC(F)(F)C(F)(F)F)cc1,0.7,-1.7,28,0.7,27
C=CCNC(=O)C1CC2Cn3c(nc4cc5ccccc5cc43)C2N1C (centres undefined),x,0.23,x,x,x
O=C(Cc1ccccc1)Nc1nonc1NC(=O)c1ccccc1,0.7,0.21,70*,0.3,27
SMILES,CYP2C19 act,Cav3 T inh,CYP2C9 inh,CYP2C9 act,CYP2C19 inh
CCN(CC)CC(O)COc1ccc2c(c1)OCO2 (centres undefined),1,0.49,0,1,4
CC(Cc1ccccc1)NC(=O)C1CCCNC1=O (centres undefined),1,0.77,1,1,-4
C=CCN=c1sc(C(=O)OC)cc(=O)n1CC=C,0.5,-1.4,18,0.8,52*
COc1ccc(OC)c(NS(=O)(=O)c2cc(OC)ccc2OC)c1,0,-0.5,59*,0.4,96*
CCCn1c(N)c(C(=O)CSc2nnc(-c3ccco3)n2Cc2ccccc2)c(=O)[nH]c1=O,x,1.3,x,x,x
CC1(C)Cc2c(c(-c3ccccc3)[nH]c(=O)c2C#N)CO1,0.4,1,-8,1.1,55*
COCC(=O)NC(c1ccccc1)c1ccccc1,1,0.16,-4,1,-1
COC(=O)COc1cccc2c(=O)n(CC(=O)N3CCCc4ccccc43)ccc12,0.9,0.42,8,0.9,6
CC(=O)Nc1ccccc1-c1nc2ccccc2nc1OCC(=O)c1ccc2ccccc2c1,0.8,-1.4,68*,0.3,20
CC1(C(=O)N2CC3(CC(c4cccc(NC(=O)CC(c5ccccc5)c5ccccc5)c4)=NO3)C[C@@H]2C(N)=O)CC1 (some centres undefined),x,-0.011,x,x,x
Cn1nnnc1P(=O)(c1ccccc1)c1ccccc1,1.1,0.53,0,1,-14
COc1cccc(CNC(=O)c2cc3oc4ccccc4c3n2C)c1OC,1.1,0.3,-42,1.4,-8
COc1ccccc1-n1c(SCC(=O)Nc2ccccc2F)nc2[nH]ncc2c1=O,0.6,0.03,22,0.8,44

# Source: PubChem BioAssay (several laboratories)
